# Results filed as inconclusive are left out. Where a call stands in place of a potency, no number is given. The source made the active and inactive calls. Calls follow the shape of the dose curve; as a rule, active = well fitted curve in the direction sought with a large enough effect; inconclusive = small, poorly fitted or top-dose-only effect, or another doubt; inactive = no such curve, though single readings can be large; an effect the other way counts as inactive or inconclusive.
# Experiments:
# [1] = target: Metallo-beta-lactamase type 2 (Klebsiella pneumoniae) (UniProt C7C422); assay: qHTS to identify inhibitors of the New Delhi Metallo-beta-lactamase (NDM): assay validation screen against the NCATS LOPAC Collection (AID 1794843);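 also: nitrocefin turnover by NDM-1 measured as 485 nm absorbance at plateau; series mostly up to about 38 µM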
# How it was run: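 Enzyme 2 nM final, 50 mM HEPES pH 7.0, 1 uM ZnSO4, 0.01% Tween20; cpds in DMSO, preincub w/ enzyme; + nitrocefin (50 uM stock); A485 at plateau; no-enzyme column as blank.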
# [2] = target: Phospholipid hydroperoxide glutathione peroxidase GPX4 (Homo sapiens) (UniProt P36969); assay: Primary qHTS Assay for Inhibitors of Recombinant Selenoprotein Glutathione Peroxidase 4 (GPX4) (AID 1845192); also: nearly all actives have a fitted effect of over 65% in size
# How it was run: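 qHTS, GR-coupled: GPX4 200 nM + cpd 30 min RT → GSH 1 mM, NADPH 0.5 mM, GR 100 nM → CHP 0.5 mM start; fluor 340/450 at t0 and t15 min; no-enzyme wells as control.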
# [3] = target: Glutathione peroxidase 1 (Homo sapiens) (UniProt P07203); assay: Primary qHTS Assay for Inhibitors of Recombinant Selenoprotein Glutathione Peroxidase 1 (GPX1) (AID 1845191); also: nearly all actives have a fitted effect of over 65% in size
# How it was run: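 GPX1 10 nM, GR 100 nM, GSH 1 mM, NADPH 0.5 mM, CHP 0.5 mM (final). 30-min cpd preincubation, RT. Ex340/Em450 read t=0, t=15 min.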
# [4] = Quantitative High-Throughput drug screen in 47 multiple myeloma cell lines against the NCATS MIPE library collection: FR4_PLB cell viability assay (AID 1918924; also: nearly all actives have a fitted effect of over 35% in size; also: potency is read from the fitted curve at half-maximal effect)
# How it was run: (§1)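 Relative luminescence from CellTiter-Glo served as the viability signal, referenced to DMSO-treated (100%) and cell-free medium (0%) controls. Treatment lasted 48 hours at 37C with 500 cells per well.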
# [5] = Quantitative High-Throughput drug screen in 47 multiple myeloma cell lines against the NCATS MIPE library collection: Delta47_JCRB cell viability assay (AID 1918925; also: nearly all actives have a fitted effect of over 45% in size; also: potency is read from the fitted curve at half-maximal effect)
# How it was run: as §1
# [6] = target: Luciferin 4-monooxygenase (Photinus pyralis) (UniProt P08659); assay: Primary firefly luciferase (FLuc) qHTS assay for identification of artifact compounds. (AID 1845220); conditions: outcome: dose series up to 54.1 µM; also: nearly all actives have a fitted effect of over 60% in size
# How it was run: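 In this counter-screen for luciferase artifacts, test compounds met substrate (10 uM each luciferin and ATP) before 10 nM enzyme started the reaction. Light output was measured 5 min later.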
# [7] = Primary fluorescence-based thiol-reactive (MSTI) qHTS assay for identification of artifact compounds. (AID 1845221);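 also: series mostly up to about 54 µM; thiol-reactive compounds lower the probe fluorescence signal; nearly all actives have a fitted effect of over 65% in size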
# How it was run: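 MSTI probe at 4 uM final in 2% DMSO/PBS pH 7.4; compounds, 1 h at room temperature in dark. Fluorescence Ex/Em 525/598 nm, normalised to Acetyl-MSTI and MSTI, fitted to 4-parameter Hill.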
# [8] = system: Nanoluciferase (engineered Oplophorus gracilirostris luciferase); assay: Primary Nanoluciferase (NLuc) qHTS assay for identification of artifact compounds. (AID 1845222);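 also: NLuc secreted into diluted conditioned medium of S16 cells; series mostly up to about 54 µM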
# How it was run: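 Using secreted nanoluciferase in S16 culture medium (0.22 um filtered, 1:55 dilution), compounds were preincubated 15 min at RT. Signal was generated with Nano-Glo reagent (1:100) over 5 min.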
# [9] = Primary redox qHTS assay for identification of artifact compounds. (AID 1845223)
# How it was run: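 Redox-cycling detection via DTT (250 uM final) oxidation coupled to Amplex Red (25 uM)/HRP (250 mU/mL) in HBSS. 15 min preincubation plus 30 min after DTT, room temperature. Ex/Em 525/598 nm; 4-parameter Hill fit against DMSO and 10 uM DA3003.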
# [10] = Quantitative High-Throughput drug screen in 47 multiple myeloma cell lines against the NCATS MIPE library collection: EJM_DSMZ cell viability assay (AID 1918926; also: nearly all actives have a fitted effect of over 30% in size; also: potency is read from the fitted curve at half-maximal effect)
# How it was run: as §1
# Chain of Metallo-beta-lactamase type 2 (Klebsiella pneumoniae) (C7C422 whole entry, looked up): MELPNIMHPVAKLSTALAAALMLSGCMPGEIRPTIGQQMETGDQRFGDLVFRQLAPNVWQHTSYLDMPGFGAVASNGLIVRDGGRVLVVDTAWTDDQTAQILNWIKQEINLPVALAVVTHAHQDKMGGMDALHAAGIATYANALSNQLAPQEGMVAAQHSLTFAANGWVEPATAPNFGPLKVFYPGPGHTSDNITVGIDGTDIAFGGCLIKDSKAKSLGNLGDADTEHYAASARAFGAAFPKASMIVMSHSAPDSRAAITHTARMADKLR
# Chain of Glutathione peroxidase 1 (Homo sapiens) (P07203 whole entry, looked up): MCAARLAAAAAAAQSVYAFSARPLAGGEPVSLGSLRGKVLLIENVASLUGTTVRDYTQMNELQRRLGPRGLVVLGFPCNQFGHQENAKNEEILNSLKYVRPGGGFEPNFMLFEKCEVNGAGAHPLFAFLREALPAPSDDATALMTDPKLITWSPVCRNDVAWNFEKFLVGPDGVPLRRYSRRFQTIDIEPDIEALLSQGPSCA
# Chain of Phospholipid hydroperoxide glutathione peroxidase GPX4 (Homo sapiens) (P36969 whole entry, looked up): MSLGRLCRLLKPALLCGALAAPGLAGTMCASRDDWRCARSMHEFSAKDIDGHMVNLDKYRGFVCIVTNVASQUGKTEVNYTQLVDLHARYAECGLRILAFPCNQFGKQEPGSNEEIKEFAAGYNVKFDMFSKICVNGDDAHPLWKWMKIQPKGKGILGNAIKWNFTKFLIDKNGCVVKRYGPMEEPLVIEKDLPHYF
smiles,measurement,setting,value
CC(CCc1ccccc1)NC(C)C(O)c1ccc(O)cc1 (stereo unspecified),outcome,[1],inactive
same,Potency,[2],inactive
CC[C@@H](CO)NC(=O)[C@@H]1C=C2c3cccc4[nH]cc(c34)C[C@H]2N(C)C1,outcome,[1],inactive
same,Potency,[2],inactive
NN=C(N)N,outcome,[1],inactive
same,Potency,[3],inactive
same,Potency,[2],inactive
COc1ccc(C(CN(C)C)C2(O)CCCCC2)cc1 (stereo unspecified),outcome,[1],inactive
same,Potency,[3],inactive
same,Potency,[2],inactive
same,Potency,[4],inactive
same,Potency,[5],inactive
CCC1(C2=NCCN2)Cc2ccccc2O1 (stereo unspecified),outcome,[1],inactive
same,Potency,[2],inactive
Cc1cccc(C)c1NC1=NCCCS1,outcome,[1],inactive
same,Potency,[3],inactive
same,Potency,[2],inactive
Cc1ncc(CNC(=O)N(CCCl)N=O)c(N)n1,outcome,[1],inactive
same,Potency,[3],inactive
same,Potency,[2],inactive
CC(O)(CS(=O)(=O)c1ccc(F)cc1)C(=O)Nc1ccc(C#N)c(C(F)(F)F)c1 (stereo unspecified),outcome,[1],inactive
same,Potency,[2],inactive
same,outcome,[6],inactive
same,outcome,[7],inactive
same,outcome,[8],inactive
same,outcome,[9],inactive
same,Potency,[5],296 nM (active)
same,Potency,[10],187 nM (active)
O=c1[nH]c2ccccc2n1C1CCN(CCCC(c2ccc(F)cc2)c2ccc(F)cc2)CC1,outcome,[1],inactive
same,Potency,[2],inactive
same,outcome,[6],inactive
same,outcome,[7],inactive
same,outcome,[8],inactive
same,outcome,[9],inactive
CCCN1CCC[C@@H]2Cc3nc(N)ncc3C[C@H]21,outcome,[1],inactive
same,Potency,[2],inactive
NCC(O)c1ccc(O)cc1 (stereo unspecified),outcome,[1],inactive
same,Potency,[2],inactive
CC[C@@H](CO)NC(=O)[C@@H]1C=C2c3cccc4c3c(cn4C)C[C@H]2N(C)C1,outcome,[1],inactive
same,Potency,[2],inactive
c1ccc2c(c1)OCC(C1=NCCN1)O2 (stereo unspecified),outcome,[1],inactive
same,Potency,[3],inactive
same,Potency,[2],inactive
CCCN1CCC[C@@H]2Cc3[nH]ncc3C[C@H]21,outcome,[1],inactive
same,Potency,[2],inactive
CNCC(O)c1ccc(O)cc1 (stereo unspecified),outcome,[1],inactive
same,Potency,[3],inactive
same,Potency,[2],inactive
same,Potency,[4],inactive
same,Potency,[5],inactive
same,Potency,[10],inactive
COc1ccccc1N1CCNCC1,outcome,[1],inactive
same,Potency,[2],inactive
O=C1NCN(c2ccccc2)C12CCN(CC1COc3ccccc3O1)CC2 (stereo unspecified),outcome,[1],inactive
same,Potency,[2],inactive
Cn1c(CCCC(=O)O)nc2cc(N(CCCl)CCCl)ccc21,outcome,[1],inactive
same,Potency,[3],inactive
same,Potency,[2],inactive
same,Potency,[4],16600 nM (active)
same,Potency,[5],1180 nM (active)
Cc1ccc(S(=O)(=O)N[C@@H](CCCCN)C(=O)CCl)cc1,outcome,[1],inactive
same,Potency,[3],inactive
same,Potency,[2],inactive
CC(=O)[C@H]1CC[C@H]2[C@@H]3CC[C@H]4C[C@H](O)CC[C@]4(C)[C@H]3C(=O)C[C@]12C,outcome,[1],inactive
same,Potency,[2],inactive
CC(C)=CCOc1c2occc2cc2ccc(=O)oc12,outcome,[1],inactive
same,Potency,[2],inactive
NCC(CC(=O)O)c1ccc(Cl)cc1 (stereo unspecified),outcome,[1],inactive
same,Potency,[2],inactive
CC(=O)[C@H]1CC[C@H]2[C@@H]3CC[C@H]4C[C@](C)(O)CC[C@]4(C)[C@H]3CC[C@]12C,outcome,[1],inactive
same,Potency,[2],inactive
c1ccc(C2CC2)c(OCC2=NCCN2)c1,outcome,[1],inactive
same,Potency,[2],inactive
Nc1ccncc1,outcome,[1],inactive
same,Potency,[2],inactive
CN1C[C@H](CNC(=O)OCc2ccccc2)C[C@@H]2c3cccc4c3c(cn4C)C[C@H]21,outcome,[1],inactive
same,Potency,[3],inactive
same,Potency,[2],inactive
O=c1[nH]c2ccccc2n1CCCN1CCC(n2c(=O)[nH]c3cc(Cl)ccc32)CC1,outcome,[1],inactive
same,Potency,[2],inactive
same,Potency,[4],inactive
C[C@@H]1O[C@@H](O[C@H]2C[C@@H](O)[C@]3(CO)[C@H]4[C@H](O)C[C@]5(C)[C@@H](C6=CC(=O)OC6)CC[C@]5(O)[C@@H]4CC[C@]3(O)C2)[C@H](O)[C@H](O)[C@H]1O,outcome,[1],inactive
same,Potency,[3],inactive
same,Potency,[2],inactive
same,outcome,[6],inactive
same,outcome,[7],inactive
same,outcome,[8],inactive
same,outcome,[9],inactive
same,Potency,[4],9.3 nM (active)
same,Potency,[5],29.6 nM (active)
same,Potency,[10],23.5 nM (active)
CNC(=O)N1N=C(c2ccc(N)cc2)c2cc3c(cc2CC1C)OCO3 (stereo unspecified),outcome,[6],inactive
same,outcome,[8],inactive
same,outcome,[9],inactive
Cc1cc(SCc2sc(-c3ccc(C(F)(F)F)c(F)c3)nc2C)ccc1OCC(=O)O,outcome,[7],inactive
same,outcome,[8],inactive
